The source of these data is the antibiotic and cytotoxicity screens of Wong et al. (2023).

SMILES strings stand for the structures. Out of some 39,000 compounds screened, about 3,300 (8.5%) were called active. Many of the other results were omitted from the sample, so actives are more common in it than they were.

In this assay the test system is HepG2. Nature of the assay: cytotoxicity call (relative viability < 0.9). Conditions: 10 µM.
Regarding `O=C1c2ccccc2[C@](Cc2ccccc2I)(C(=O)O)[C@H](c2ccc(CO)cc2)N1C1CCCCC1`, the cytotoxicity call was “inactive”. Turning to `COc1ccc(S(=O)(=O)N(C)C[C@@H]2OCCCC[C@@H](C)Oc3ccc(NS(=O)(=O)c4ccc(Cl)cc4)cc3C(=O)N([C@@H](C)CO)C[C@@H]2C)cc1`, the cytotoxicity call was “inactive”.

Regarding `C[C@H]1CCCCO[C@@H](CN(C)C(=O)Nc2ccccc2)[C@@H](C)CN([C@@H](C)CO)C(=O)c2cc(NS(=O)(=O)c3cccs3)ccc2O1`, the cytotoxicity call was “inactive”.

With `CC(=O)N[C@H]1[C@H](O/N=[N+](\[O-])N2CCCC2)O[C@H](CO)[C@@H](O)[C@@H]1O`, the cytotoxicity call is “inactive”.

With `C[C@@H]1CCCCO[C@H](CN(C)C(=O)Nc2ccc(C(F)(F)F)cc2)[C@@H](C)CN([C@H](C)CO)C(=O)c2cc(NC(=O)Nc3ccc(F)cc3)ccc2O1`, the cytotoxicity call was “active”. For `C[C@@H]1CN([C@@H](C)CO)C(=O)c2cc(NC(=O)Nc3ccc(C(F)(F)F)cc3)ccc2O[C@@H](C)CCCCO[C@H]1CN(C)Cc1ccccc1` the value was “active”; for `O=C(Nc1cccc2cccnc12)[C@@H]1[C@H](c2cc(Cl)cc(Br)c2)CC(=O)N1C(=O)OCc1ccccc1`, “active”; for `C[C@H](CO)N1C[C@H](C)[C@@H](CN(C)CC2CCCCC2)Oc2c(NC(=O)Nc3ccccc3)cccc2C1=O`, “inactive”. To `C[C@H]1CN([C@@H](C)CO)C(=O)c2cccc(NS(=O)(=O)c3ccc(Cl)cc3)c2O[C@@H]1CN(C)C(=O)Nc1ccc(C(F)(F)F)cc1` belongs “inactive”. For `CCCC#Cc1ccc2c(c1)O[C@@H](CN(C)S(=O)(=O)c1cccc(F)c1)[C@@H](C)CN([C@@H](C)CO)S2(=O)=O` the value was “inactive”; for `CC(C)C#Cc1ccc2c(c1)O[C@@H](CN(C)S(=O)(=O)c1cn(C)cn1)[C@H](C)CN([C@H](C)CO)S2(=O)=O`, “inactive”; for `CCOc1ccc(NC(C)=O)cc1`, “inactive”. With `OC1(c2ccc(Cl)c(C(F)(F)F)c2)CCN(CCCC(c2ccc(F)cc2)c2ccc(F)cc2)CC1` [listing 2 of 2 here], the cytotoxicity call is “active”. To `COc1ccc(cc1)CN1C[C@]2(CN(C2)C(=O)Cc2ccncc2)c2c([nH]c3cc(ccc23)OC)[C@@H]1CO` belongs “inactive”; to `C[C@@H]1CN([C@H](C)CO)C(=O)c2c(c3ccccc3n2C)-c2ccccc2CO[C@H]1CN(C)Cc1ccc(Cl)c(Cl)c1`, “inactive”; to `COc1ccc(NC(=O)Nc2ccc3c(c2)C(=O)N([C@@H](C)CO)C[C@H](C)[C@H](CN(C)Cc2ccc(C(=O)O)cc2)OCCCC[C@H](C)O3)cc1`, “inactive”. For `C[C@@H]1CN([C@H](C)CO)C(=O)c2cc(NC(=O)Nc3ccccc3)ccc2O[C@@H](C)CCCCO[C@@H]1CN(C)Cc1ccccc1` the value was “active”; for `Cc1ccc(S(=O)(=O)N(C)C[C@@H]2Oc3ccc(NS(=O)(=O)c4c(C)noc4C)cc3C(=O)N([C@H](C)CO)C[C@@H]2C)cc1`, “inactive”. For `COc1ccc([Si](C)(C)[C@H]2[C@H](CCO)O[C@@]3(C(=O)N(Cc4cccc(N5C(=O)c6ccccc6Oc6ccccc65)c4)c4ccccc43)[C@@H]2C)cc1` the value was “active”; for `C[C@@H]1CN([C@@H](C)CO)C(=O)c2cc(NS(C)(=O)=O)ccc2O[C@H]1CN(C)Cc1ccc(C(F)(F)F)cc1`, “inactive”; for `C[C@@H]1CN([C@H](C)CO)C(=O)CCCn2nncc2CO[C@H]1CN(C)S(=O)(=O)c1ccc(Oc2ccccc2)cc1`, “inactive”.

Turning to `COc1ccc(NC(=O)N(C)C[C@H]2Oc3ccc(NS(=O)(=O)c4cn(C)cn4)cc3CC(=O)N([C@@H](C)CO)C[C@@H]2C)cc1`, the cytotoxicity call was “inactive”.

As for `C[C@@H]1CCCCO[C@@H](CN(C)C(=O)Cc2ccccc2)[C@@H](C)CN([C@@H](C)CO)C(=O)c2cc(NC(=O)Nc3ccc4c(c3)OCO4)ccc2O1`, the cytotoxicity call is “inactive”. For `CC1=C(C)C(=O)C(C(CCCCCC(=O)O)c2ccccc2)=C(C)C1=O` (stereo not drawn) the value was “inactive”. For `CC(=O)N[C@H]1[C@H]([C@H](O)[C@H](O)CO)OC(C(=O)O)=C[C@@H]1NC(=N)N` the value was “inactive”.

With `O=C(C[C@@H]1CC[C@H](NS(=O)(=O)c2ccccc2)[C@@H](CO)O1)NCc1ccncn1`, the cytotoxicity call was “inactive”. For `Nc1ncnc2c1ncn2[C@H]1O[C@H](COP(=O)(O)O)[C@@H](O)[C@H]1O` the value was “inactive”; for `COCOc1ccc2cc(Br)ccc2c1-c1c(OCOC)ccc2cc(Br)ccc12`, “active”; for `C[C@@H]1CN([C@H](C)CO)C(=O)Cc2cc(NS(=O)(=O)c3cccs3)ccc2O[C@@H]1CN(C)CC1CC1`, “inactive”. For `COc1ccc(NC(=O)N(C)C[C@H]2OCCCC[C@@H](C)Oc3ccc(NS(=O)(=O)c4cccs4)cc3C(=O)N([C@H](C)CO)C[C@H]2C)cc1`, the cytotoxicity call is “inactive”. For `C[C@@H]1CN([C@@H](C)CO)C(=O)Cc2cc(NC(=O)Nc3ccc(C(F)(F)F)cc3)ccc2O[C@H]1CN(C)C(=O)Nc1ccc(C(F)(F)F)cc1` the value was “active”. For `OC1(c2ccc(Cl)c(C(F)(F)F)c2)CCN(CCCC(c2ccc(F)cc2)c2ccc(F)cc2)CC1` [listing 1 of 2 here] the value was “active”.

Turning to `O=S1(=O)CO[C@@H](c2ccccc2)CN1`, the cytotoxicity call was “inactive”. To `COC(=O)CCCCCCC(=O)Nc1ccc([C@H]2O[C@H](CSc3nc(-c4ccccc4)c(-c4ccccc4)o3)C[C@H](c3ccc(NC(=O)CCCCCCC(=O)OC)cc3)O2)cc1` belongs “inactive”. As to `COCCCN1C(=O)[C@@]2(Cc3ccccc31)c1ccccc1C(=O)N(C1CCCCC1)[C@H]2c1ccc(CO)cc1`, the cytotoxicity call was “inactive”. To `Cc1cc(-c2cc(OC(=O)c3ccccc3)ccc2Cl)cc2nnc(Nc3ccc(OCCN4CCCC4)cc3)nc12` belongs “inactive”; to `C[C@H]1CCCCO[C@H](CN(C)C(=O)NC2CCCCC2)[C@@H](C)CN([C@@H](C)CO)C(=O)c2cc(NC(=O)CCC(F)(F)F)ccc2O1`, “inactive”; to `COc1ccc(NC(=O)Nc2ccc3c(c2)[C@H]2C[C@H](CC(=O)NCc4ccccn4)O[C@@H](CO)[C@H]2O3)cc1`, “inactive”. For `C[C@H]1CN([C@@H](C)CO)C(=O)Cc2cc(NC(=O)Nc3cccc4ccccc34)ccc2O[C@@H]1CN(C)Cc1ccc(C(F)(F)F)cc1` the value was “inactive”; for `O=C1c2c(O)cccc2C(C2OC(CO)C(O)C(O)C2O)c2cc(CO)cc(O)c21` (stereo not drawn), “active”; for `C[C@@H]1CN([C@@H](C)CO)C(=O)c2cc(NC(=O)NC3CCCCC3)ccc2O[C@@H](C)CCCCO[C@H]1CN(C)S(=O)(=O)c1cccs1`, “inactive”. For `C[C@H](CO)N1C[C@H](C)[C@H](CN(C)S(=O)(=O)c2ccccc2)OCCCC[C@H](C)Oc2ccc(NC(=O)NC3CCCCC3)cc2C1=O` the value was “active”; for `C[C@H]1CN([C@@H](C)CO)C(=O)Cc2cc(NC(=O)Nc3ccc(F)cc3)ccc2O[C@@H]1CN(C)Cc1ccc(Cl)c(Cl)c1`, “active”; for `C[C@@H]1CCCCO[C@H](CN(C)C(=O)c2ccccc2)[C@H](C)CN([C@@H](C)CO)C(=O)c2cc(NC(=O)Nc3ccc(C(F)(F)F)cc3)ccc2O1`, “active”. In the case of `C[C@@H]1CN([C@H](C)CO)C(=O)c2cc(NC(=O)CCC(F)(F)F)ccc2O[C@H]1CN(C)S(=O)(=O)c1cn(C)cn1`, the cytotoxicity call was “inactive”. To `O=C(C[C@H]1C[C@H]2c3cc(NC(=O)Cc4ccncc4)ccc3O[C@H]2[C@@H](CO)O1)NCc1cc(F)ccc1F` belongs “inactive”; to `CC(C)NC(=O)N(C)C[C@@H]1Oc2ccc(NC(=O)CCCN(C)C)cc2C(=O)N([C@H](C)CO)C[C@H]1C`, “inactive”; to `C[C@H]1CN([C@@H](C)CO)C(=O)c2cccc(NC(=O)c3ccc(-c4nccs4)cc3)c2O[C@H]1CN(C)Cc1ccc(-c2ccccc2)cc1`, “inactive”.
